Source: PubChem BioAssay (Buhrlage Lab, Dana-Farber Cancer Institute and Novartis Institutes for BioMedical Research (Cambridge, Mass))
USP28 inh: inhibitors of human USP28 deubiquitinase; Ubiquitin carboxyl-terminal hydrolase 28 (Homo sapiens), Q96RU2; purified USP28, Ub-rhodamine cleavage fluorescence, 30 min; inhibition, % at 25 µM; 47,000 tested, 3% active; AID 1645857, 2021
Target sequence (Q96RU2 whole entry, looked up): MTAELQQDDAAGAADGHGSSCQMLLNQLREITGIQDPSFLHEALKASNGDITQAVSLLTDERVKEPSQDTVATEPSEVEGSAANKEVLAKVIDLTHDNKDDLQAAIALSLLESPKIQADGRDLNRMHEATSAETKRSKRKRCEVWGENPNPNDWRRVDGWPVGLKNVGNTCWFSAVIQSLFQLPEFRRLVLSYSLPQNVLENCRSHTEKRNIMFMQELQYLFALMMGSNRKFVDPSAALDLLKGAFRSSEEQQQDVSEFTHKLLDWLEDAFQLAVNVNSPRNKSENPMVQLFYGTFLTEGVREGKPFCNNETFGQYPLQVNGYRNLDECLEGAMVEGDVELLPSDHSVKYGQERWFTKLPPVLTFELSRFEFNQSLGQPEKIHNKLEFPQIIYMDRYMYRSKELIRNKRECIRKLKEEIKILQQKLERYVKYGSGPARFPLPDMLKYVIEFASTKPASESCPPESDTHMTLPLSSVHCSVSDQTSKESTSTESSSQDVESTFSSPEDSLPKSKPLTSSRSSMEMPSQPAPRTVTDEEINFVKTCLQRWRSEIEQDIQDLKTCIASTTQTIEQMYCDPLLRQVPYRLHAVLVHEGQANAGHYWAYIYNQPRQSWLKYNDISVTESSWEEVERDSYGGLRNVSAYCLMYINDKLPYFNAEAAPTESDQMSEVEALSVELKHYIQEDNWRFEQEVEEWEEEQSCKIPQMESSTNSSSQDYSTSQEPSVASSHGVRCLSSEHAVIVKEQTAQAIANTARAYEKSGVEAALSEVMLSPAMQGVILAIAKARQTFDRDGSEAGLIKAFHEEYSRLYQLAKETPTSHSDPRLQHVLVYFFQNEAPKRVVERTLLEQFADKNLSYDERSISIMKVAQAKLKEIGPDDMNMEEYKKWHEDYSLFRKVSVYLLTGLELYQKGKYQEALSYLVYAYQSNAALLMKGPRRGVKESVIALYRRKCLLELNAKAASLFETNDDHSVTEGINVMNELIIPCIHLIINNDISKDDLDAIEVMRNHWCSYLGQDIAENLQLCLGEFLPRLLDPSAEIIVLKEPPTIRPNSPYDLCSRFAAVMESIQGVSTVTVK
USP17 block: inhibitors of human USP17 deubiquitinase. purified USP17, Ub-rhodamine cleavage fluorescence, 3 h. 47,000 tested, 6.5% active. Ubiquitin carboxyl-terminal hydrolase 17-like protein 5 (Homo sapiens), A8MUK1. inhibition, % at 50 µM
OTUD3 block: inhibitors of human OTUD3 deubiquitinase | purified OTUD3, Ub-rhodamine fluorescence, 2 h | 47,000 tested, 0.7% active | AID 1645858, 2021 | inhibition, % at 25 µM
USP30 block: inhibitors of human USP30 deubiquitinase. Ubiquitin carboxyl-terminal hydrolase 30 (Homo sapiens), Q70CQ3. 47,000 tested, 5.3% active. AID 1645860, 2021. purified USP30, Ub-rhodamine cleavage fluorescence. inhibition, % at 25 µM
Starred values were filed as active, the others as inactive; i = inactive; . = not tested or not shown. Rows were chosen to be rich in hits. Some 11% of all compounds tested hit in one or more screens of this group. No stated cut-off is given here; in the data, active means inhibition above about 30%; inactive means the rest.

SMILES | USP28 inh | USP17 block | OTUD3 block | USP30 block
O=C(CCCc1c[nH]c2ccccc12)Nc1ccccc1N1CCOCC1 | -4.9 | -5.8 | -9.0 | -14.1
Cc1ncc2c(n1)CCN(S(=O)(=O)c1ccc(Br)cc1)C2 | -4.0 | -3.9 | -1.3 | -38.8
CC(C)[C@H](NC(=O)C1CCN(C(=O)[C@@H](N)Cc2ccccc2)CC1)C(=O)NCc1ccc(F)cc1 | -1.4 | -11.4 | 1.6 | 4.5
Cc1cc(C(=O)N2C[C@@H](C)[C@H](c3nc(-c4ccccc4)no3)C2)n[nH]1 | 4.9 | 18.7 | 8.2 | 25.6
O=C(NC1CC1)c1cc(=O)[nH]c2ccc(F)cc12 | -8.4 | -0.7 | -11.7 | -18.2
COc1ccc(-c2cnc(SCC(=O)Nc3ccc(OC)cc3OC)n2C)cc1 | -0.1 | -2.4 | -4.6 | -1.5
Cc1cccc(CCNC(=O)CCc2nnc3n(CCc4ccccc4)c(=O)c4ccccc4n23)c1 | 1.7 | 22.5 | 1.1 | 39.0*
COCCN1C(=O)C[C@@H](C(=O)N2CCCNCC2)[C@@H]1c1ccccc1OC | -2.6 | 12.7 | 2.4 | 5.7
COc1ccc(C)cc1NC(=O)N1CCC2(CC1)Nc1ccccc1-n1cccc12 | 13.9 | -2.1 | 7.9 | 11.3
COc1cccc(N2CCN(c3ccc4nnc(CCC(=O)N5CCc6ccccc6C5)n4n3)CC2)c1 | 39.2* | 71.6* | 20.2 | 47.8*
Cc1oc2cc3oc(=O)c(CC(=O)N4CCC5(O)CCCCC5C4)c(C)c3cc2c1C (stereo not drawn) | 6.9 | 5.0 | 9.1 | 22.9
O=C1c2cccc(O)c2C(=O)c2c(O)cccc21 | -165.9 | -91.2 | -97.7 | i
CC(CNC(=O)c1cnn2c3c(cnc12)CCCC3)c1ccccc1 (stereo not drawn) | 24.4 | 12.8 | 16.4 | 30.6*
COc1ccc(-n2c(=O)c3ccc(C(=O)NCCc4ccccc4)cc3n(CC(=O)NCc3ccco3)c2=O)cc1 | 14.7 | 59.8* | 25.5 | -11.7
CC(=O)N1CCc2cc(S(=O)(=O)NC(Cc3ccccc3)C(=O)Nc3cccc(Cl)c3C)ccc21 (stereo not drawn) | 70.3* | 36.3* | 37.9* | 67.0*
O=C(COC(=O)c1ccccc1Nc1ccccc1)Nc1ccc2ccccc2c1 | -6.5 | -0.4 | 3.2 | -7.0
Cc1nc(Nc2ncccc2C)cc(C2CCCN2CC(N)=O)n1 (stereo not drawn) | -15.6 | -7.6 | -11.8 | -37.2
COc1ccc(NS(=O)(=O)c2ccc(NC(=O)Nc3ccc(Cl)cc3)cc2)cc1 | 42.0* | 56.1* | 13.0 | 29.1
O=C(Nc1cccc(C(F)(F)F)c1)N1CCC2(CC1)Nc1ccccc1-n1cccc12 | 6.7 | 21.3 | 11.0 | 43.0*
Cn1c(=O)c(Cl)nc2c(OCc3ccccc3)nc(N)nc21 | 12.2 | 6.5 | 14.0 | 13.6
Cc1oc(-c2ccc(NC(=O)C(C)(C)C)cc2)nc1Cn1cccn1 | 19.5 | -19.5 | -13.2 | -37.5
COc1ccccc1/C=C(\C(=O)N1CCN(c2ccccc2)CC1)c1ccccc1 | 14.4 | 6.7 | 17.2 | 35.3*
C[C@H](NC(=O)N1CCn2c1nc1ccccc12)C(=O)NCc1ccc(F)cc1 | 2.9 | 34.3* | 9.4 | 40.8*
O=C(COc1ccccc1)N(Cc1ccccc1O)c1ccccc1Cl | 25.2 | 28.9 | 15.1 | 33.0*
O=C(Nc1ccc(N2CCN(c3ccccc3)C2=O)nc1)C1CCOC1 (stereo not drawn) | 10.4 | 26.4 | 14.7 | 34.9*
SMILES | USP28 inh | USP17 block | OTUD3 block | USP30 block
Cc1ccc(NC(=O)CCCN2C(=O)c3cccnc3Sc3ccccc32)c(C)c1 | -0.1 | -1.2 | 1.8 | 8.5
CC(c1ccccc1)n1c(-c2ccc(F)cc2)nc2c(c(=O)c3ccccc3n2C)c1=O (stereo not drawn) | 12.7 | 60.1* | 10.4 | 26.6
O=C(NCc1cnc(C2CCCCO2)nc1)c1n[nH]c2c1CCC2 (stereo not drawn) | 9.2 | 14.5 | 15.3 | 11.8
Cc1ccnc(NC(=O)c2cc(-c3cccnc3)n(-c3ccccc3)n2)c1 | -16.9 | -10.3 | -0.3 | 0.1
CC(NC(=O)COc1ccc2ccccc2c1)C(=O)O (stereo not drawn) | -7.5 | 0.1 | -12.7 | 1.5
COc1ccc(CNC(=O)N2CCN(c3ccccc3Cl)CC2)cc1Cl | 12.8 | -6.1 | 4.4 | 9.7
O=C(c1nnn(-c2ccccc2)n1)N1CCC(Cc2ccccc2)CC1 | 39.2* | 10.4 | 12.9 | 30.9*
O=C(Cn1cnc2ccccc21)N1CCc2ccccc21 | 5.0 | 33.8* | -15.5 | -7.6
O=C(Nc1nnc2n1CCCS2)c1cc2ccccc2o1 | 50.8* | -21.1 | 4.7 | 14.1
O=C(CCc1nnc2n(Cc3ccc(Cl)cc3)c(=O)c3ccccc3n12)N1CCN(c2ccccn2)CC1 | 62.0* | 51.6* | 27.8 | 83.4*
Oc1sc(C=Nc2ccc(F)cc2)c2ccccc12 | 8.7 | 24.3 | -1.2 | -2.7
Fc1ccc(CN2CCC(N3CCc4ccccc4C3)CC2)cc1 | 0.3 | -0.3 | 0.5 | 1.3
Cc1ccc(C)c(NC(=O)CCC(=O)OCC(=O)c2ccc(Cl)cc2)c1 | 3.5 | 6.4 | 5.2 | 19.4
O=C(NCCc1c[nH]c2ccccc12)C(=O)Nc1cccc2ncccc12 | -4.9 | 41.6* | -1.1 | -28.9
Cc1ccc(Cn2c(=O)c3ccccc3n3c(CCC(=O)N4CCN(C(=O)c5ccco5)CC4)nnc23)cc1 | 7.0 | 42.5* | 7.8 | 16.8
COc1ccc(OCn2ccc(C(=O)Nc3cnn(C)c3C)n2)cc1 | 1.3 | . | -3.5 | -5.1
CC1CCN(c2ccc3nnc(CCC(=O)NCCN4CCOCC4)n3n2)CC1 | 8.6 | 13.4 | 14.6 | 17.4
Cc1cc(=O)oc2c(C)c(OCC(=O)NCc3ccccn3)ccc12 | -6.7 | -2.9 | -1.2 | 3.0
O=C(C(Sc1ccccc1)c1ccccc1)N1CCN(c2cccc(C(F)(F)F)c2)CC1 (stereo not drawn) | 23.2 | . | 14.4 | 30.7*
O=C(Nc1ccc(F)cc1F)c1ccc(-c2nc(-c3ccc(F)cc3)cs2)cc1 | 3.4 | 3.2 | 6.5 | 1.9
Cc1nnc(NCc2cccnc2)c2c1nnn2Cc1ccccc1Cl | 18.4 | -2.1 | -1.3 | 60.1*
COCCN1[C@H]2CCN(C(=O)c3ccccc3)CC[C@@H]2Oc2ccccc2S1(=O)=O | 6.5 | -7.3 | 9.0 | 19.6
O=C(CCCc1c[nH]c2ccccc12)Nc1ccc2c(c1)OCCO2 | 74.7* | -35.2 | -14.3 | -20.0
O=C(Nc1ccc(N2CCOCC2)cc1)c1cc(=O)[nH]c2ccccc12 | 9.4 | 59.7* | 10.5 | 8.6
N#Cc1ccc(NC(=O)COC(=O)C(Cc2c[nH]c3ccccc23)NC(=O)c2ccc(F)cc2)cc1 (stereo not drawn) | 6.2 | 22.2 | 0.6 | 0.1
SMILES | USP28 inh | USP17 block | OTUD3 block | USP30 block
CCCCC(=O)Nc1c(-c2ccc3c(c2)OCO3)c(=O)c2ccccc2n1C | -4.0 | -5.3 | -5.5 | 3.4
COC(=O)Nc1cccn(Cc2c(Cl)cccc2Cl)c1=O | 88.3* | 87.7* | 80.6* | 51.9*
O=C(/C=C/c1ccc(OCc2cccc(Cl)c2)cc1)NC1CCCC1 | 13.9 | 35.9* | 15.6 | 21.6
Cc1nc2ccccc2n1CC(=O)OCc1ccc(C#N)cc1 | -18.2 | -10.7 | -7.4 | -3.7
O=C(c1ccccn1)N1CCC2(CC1)CC1(CO2)Nc2ccccc2-n2cccc21 (stereo not drawn) | -18.7 | 46.0* | -22.3 | -144.1
COC(=O)C(NC(=O)c1cccc(NC=O)c1O)C(C)O (stereo not drawn) | -15.1 | -27.5 | -10.8 | -6.0
O=C(C1CC1)N1CCC(c2nncn2Cc2ccccc2)CC1 | -17.9 | -4.1 | -5.3 | -10.3
